According to PubChem BioAssay (NCATS):
Activity calls are given as the source filed them. A call without a number means that no potency is given here. Unless noted, calls follow the shape of the dose curve; as a rule, active = well fitted curve in the direction sought with a large enough effect; inconclusive = small, poorly fitted or top-dose-only effect, or another doubt; inactive = no such curve, though single readings can be large; an effect the other way counts as inactive or inconclusive.

What was measured:
[1] = molecular target: Ubiquitin carboxyl-terminal hydrolase 1 (Homo sapiens) (UniProt O94782); experiment: Inhibitors of USP1/UAF1: Pilot qHTS (AID 504865); also: nearly all actives have a fitted effect of over 35% in size; also: potency is read from the fitted curve at half-maximal effect
Method in brief: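 Enzyme-free wells gave the negative control, while test wells held 1nM USP1/UAF1 preincubated with compound for 15 min at room temperature. Ub-Rho at 150nM final started the reaction, and fluorescence at 480/540 nm was recorded kinetically.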

[2] = qHTS for Inhibitors of ATXN expression: Validation of Cytotoxic Assay (AID 588349)
Method in brief: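 Cytotoxicity counter-screen: HEK293 cells exposed to compound titrations, 72 hr, 37 degrees C. Read-out is intracellular ATP (CellTiter Glo luminescence) as a viability measure.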

[3] = molecular target: Estrogen receptor (Homo sapiens) (UniProt P03372); experiment: qHTS assay for small molecule antagonists of estrogen receptor alpha signaling (AID 588513; active = well fitted curve in the direction sought with a large enough effect in the signal ratio, with a control signal flat, not every such curve was filed as active; inconclusive = small, poorly fitted or top-dose-only effect, or effect the other way, or a change in a side signal; inactive = no such curve, though single readings can be large or run the other way; the % refers to the signal ratio; also: potency is read from the fitted curve at half-maximal effect)
Method in brief: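 Antagonist-mode qHTS in ER-alpha-UAS-bla HEK 293 cells: compound titration, 0.5nM estradiol for 18 h, CCF4 fluorescence, Hill-derived IC50.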

[4] = molecular target: Estrogen receptor (Homo sapiens) (UniProt P03372); experiment: qHTS assay for small molecule agonists of estrogen receptor alpha signaling (AID 588514; calls by dose curve; also: nearly all actives have a fitted effect of over 70% in size)
Method in brief: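 Read-out: CCF4 fluorescence from a beta-lactamase reporter in ER-alpha-UAS-bla HEK 293 cells after 18 hrs of compound exposure at 37 C. Normalized to 20 nM 17-beta-estradiol (100%) and DMSO (0%).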

[5] = molecular target: Androgen receptor (Homo sapiens) (UniProt P10275); experiment: qHTS assay for small molecule agonists of androgen receptor signaling (AID 588515; active = well fitted curve in the direction sought with a large enough effect in the signal ratio, with a control signal flat; inconclusive = small, poorly fitted or top-dose-only effect, or effect the other way, or a change in a side signal; inactive = no such curve, though single readings can be large or run the other way; the % refers to the signal ratio); settings: AR-UAS-bla HEK293, beta-lactamase ratio, agonist 16 h; stronger effect = higher value
Method in brief: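 Stimulation of an AR-responsive β-lactamase reporter in GripTite HEK293 cells was measured after 16 h compound exposure at 37 °C, via CCF4 fluorescence after 2 h RT. EC50 from Hill fits, normalized to R1881 at 30 nM.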

[6] = molecular target: Androgen receptor (Homo sapiens) (UniProt P10275); experiment: qHTS assay for small molecule antagonists of androgen receptor signaling (AID 588516; active = well fitted curve in the direction sought with a large enough effect in the signal ratio, with a control signal flat, not every such curve was filed as active; inconclusive = small, poorly fitted or top-dose-only effect, or effect the other way, or a change in a side signal; inactive = no such curve, though single readings can be large or run the other way; the % refers to the signal ratio)
Method in brief: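 Compounds tested in titration against 10 nM R1881 in AR-responsive bla reporter HEK 293 cells; CCF4 fluorescence (460/530 nm) after 16 h exposure gave IC50 and efficacy.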

[7] = molecular target: Bile acid receptor (Homo sapiens) (UniProt Q96RI1); experiment: qHTS assay for small molecule antagonists of farnesoid X receptor signaling (AID 588526; calls by dose curve)
Method in brief: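 Concentration-response titrations were fitted to the Hill equation for half-maximal inhibition and maximal response, with data normalised to 50 uM chenodeoxycholic acid and DMSO control wells. Cells: FXR-UAS-bla HEK293T, dialyzed FBS.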

[8] = molecular target: Glucocorticoid receptor (Homo sapiens) (UniProt P04150); experiment: qHTS assay for small molecule agonists of glucocorticoid receptor signaling (AID 588532; active = well fitted curve in the direction sought with a large enough effect in the signal ratio, with a control signal flat; inconclusive = small, poorly fitted or top-dose-only effect, or a change in a side signal; inactive = no such curve, though single readings can be large or run the other way; the % refers to the signal ratio); settings: HeLa MMTV-bla, beta-lactamase ratio, agonist, 18 h; stronger effect = higher value; percent of dexamethasone control, DMSO zero
Method in brief: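 Stimulation of a glucocorticoid response element-driven beta-lactamase gene was measured in HeLa cells. Responses were scaled between DMSO basal and 0.1 uM dexamethasone, then fitted for half-maximal stimulation.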

[9] = molecular target: Glucocorticoid receptor (Homo sapiens) (UniProt P04150); experiment: qHTS assay for small molecule antagonists of glucocorticoid receptor signaling (AID 588533; active = well fitted inhibition curve with a large enough effect in the signal ratio, with a control signal flat, not every such curve was filed as active; inconclusive = small, poorly fitted or top-dose-only effect, or effect the other way, or a change in a side signal; the % refers to the signal ratio;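 also: cells stimulated with 2 nM dexamethasone as agonist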)
Method in brief: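 Antagonist-mode qHTS: compound titrations added to GRE-bla HeLa cells, then dexamethasone 2 nM final; 18 h, 37 C. CCF4 FRET fluorescence normalized to dexamethasone and DMSO; IC50 from Hill fit.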

[10] = molecular target: Peroxisome proliferator-activated receptor delta (Homo sapiens) (UniProt Q03181); experiment: qHTS assay for small molecule agonists of peroxisome proliferator-activated receptor delta signaling (AID 588534; calls by dose curve)
Method in brief: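 Titration series tested in agonist mode on beta-lactamase reporter cells; 18 hrs at 37 C after a 5 hr pre-incubation. Readout: CCF4 fluorescence, 2 hrs RT. Hill equation gives EC50 and maximal response.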

[11] = qHTS assay for small molecule antagonists of peroxisome proliferator-activated receptor delta signaling (AID 588535; active = well fitted inhibition curve with a large enough effect in the signal ratio, with a control signal flat, not every such curve was filed as active; inconclusive = small, poorly fitted or top-dose-only effect, or effect the other way, or a change in a side signal; inactive = no such curve, though single readings can be large or run the other way; the % refers to the signal ratio;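 as to max response: cells co-treated with a PPAR-delta agonist as stimulator during compound exposure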); settings: HEK293T PPARd-UAS-bla, beta-lactamase FRET ratio, 18 h; 460 nm channel
Method in brief: (§1)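 Compounds tested in titration on PPAR-delta-UAS-bla HEK293T cells grown in charcoal/dextran-stripped serum (2%); beta-lactamase activity read via CCF4 emission at 460 and 530 nm.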

[12] = molecular target: Peroxisome proliferator-activated receptor delta (Homo sapiens) (UniProt Q03181); experiment: as above
Method in brief: as §1

[13] = molecular target: Peroxisome proliferator-activated receptor gamma (Homo sapiens) (UniProt P37231); experiment: qHTS assay for small molecule agonists of peroxisome proliferator-activated receptor gamma signaling (AID 588536; active = well fitted curve in the direction sought with a large enough effect in the signal ratio, with a control signal flat, not every such curve was filed as active; inconclusive = small, poorly fitted or top-dose-only effect, or effect the other way, or a change in a side signal; inactive = no such curve, though single readings can be large or run the other way; the % refers to the signal ratio)
Method in brief: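 Cells were plated and held 6–6.5 h at 37 C, then compounds were added as a titration series. After a further 16 h, CCF4 dye was loaded for 2 h at room temperature and emission at 460/530 nm recorded.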

[14] = molecular target: Peroxisome proliferator-activated receptor gamma (Homo sapiens) (UniProt P37231); experiment: qHTS assay for small molecule antagonists of peroxisome proliferator-activated receptor gamma signaling (AID 588537; active = well fitted inhibition curve with a large enough effect in the signal ratio, with a control signal flat, not every such curve was filed as active; inconclusive = small, poorly fitted or top-dose-only effect, or effect the other way, or a change in a side signal; the % refers to the signal ratio;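 also: reporter cells co-stimulated with 50 nM rosiglitazone agonist during compound treatment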)
Method in brief: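 HEK293 cells, PPAR-gamma-UAS-bla, 3000/well. Pre-incubation 6-6.5 h, 37 C. Compound titration with rosiglitazone 50 nM final, 16 h. CCF4 dye, 2 h RT, dual-emission fluorescence.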

[15] = molecular target: Vitamin D3 receptor (Homo sapiens) (UniProt P11473); experiment: qHTS assay for small molecule antagonists of vitamin D receptor signaling (AID 588541; calls by dose curve;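 also: receptor activated by calcitriol during compound treatment; series mostly up to about 77 µM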)
Method in brief: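 VDR-UAS-bla HEK293T cells (2000/well, 2% charcoal-stripped FBS) were treated with titrated compounds plus 1-alpha,25-dihydroxyvitamin D3 (50 nM or 3 nM final) for 16 h at 37 C. CCF4 beta-lactamase fluorescence was read; Hill fits gave IC50.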

[16] = molecular target: Vitamin D3 receptor (Homo sapiens) (UniProt P11473); experiment: qHTS assay for small molecule agonists of vitamin D receptor signaling (AID 588543; calls by dose curve)
Method in brief: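 Measured: β-lactamase reporter activity (CCF4, 405 nm excitation, 460/530 nm emission) in HEK293T VDR-UAS-bla cells after 16 h compound exposure at 37 °C. Normalization against 50 nM 1α,25-dihydroxyvitamin D3 and DMSO; Hill-fit EC50.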

[17] = molecular target: DNA dC->dU-editing enzyme APOBEC-3G (Homo sapiens) (UniProt Q9HC16); experiment: qHTS for inhibitors of Vif-A3G interactions: Validation (AID 588379)
Method in brief: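 Yellow fluorescence (Ex 488, Em 500-530) of Vif-coexpressing HeLa A3G-eYFP cells, scanned by Acumen cytometer, reports blocked A3G degradation. Cells plated at 700/well overnight at 37 deg C before compound addition, then a further overnight compound incubation at 37 deg C.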

[18] = qHTS for Inhibitors of ATXN expression: Validation (AID 588378); also: series mostly up to about 57 µM; nearly all actives have a fitted effect of over 75% in size
Method in brief: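 After a 2 h attachment and 24 h compound incubation, HEK293-ATXN2-FFLuc wells are read for fluorescence at 405 nm excitation/525 nm emission as a viability measure, then for Bright-Glo luminescence reflecting ATXN2 expression.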

Chain of Ubiquitin carboxyl-terminal hydrolase 1 (Homo sapiens) (O94782 whole entry, looked up): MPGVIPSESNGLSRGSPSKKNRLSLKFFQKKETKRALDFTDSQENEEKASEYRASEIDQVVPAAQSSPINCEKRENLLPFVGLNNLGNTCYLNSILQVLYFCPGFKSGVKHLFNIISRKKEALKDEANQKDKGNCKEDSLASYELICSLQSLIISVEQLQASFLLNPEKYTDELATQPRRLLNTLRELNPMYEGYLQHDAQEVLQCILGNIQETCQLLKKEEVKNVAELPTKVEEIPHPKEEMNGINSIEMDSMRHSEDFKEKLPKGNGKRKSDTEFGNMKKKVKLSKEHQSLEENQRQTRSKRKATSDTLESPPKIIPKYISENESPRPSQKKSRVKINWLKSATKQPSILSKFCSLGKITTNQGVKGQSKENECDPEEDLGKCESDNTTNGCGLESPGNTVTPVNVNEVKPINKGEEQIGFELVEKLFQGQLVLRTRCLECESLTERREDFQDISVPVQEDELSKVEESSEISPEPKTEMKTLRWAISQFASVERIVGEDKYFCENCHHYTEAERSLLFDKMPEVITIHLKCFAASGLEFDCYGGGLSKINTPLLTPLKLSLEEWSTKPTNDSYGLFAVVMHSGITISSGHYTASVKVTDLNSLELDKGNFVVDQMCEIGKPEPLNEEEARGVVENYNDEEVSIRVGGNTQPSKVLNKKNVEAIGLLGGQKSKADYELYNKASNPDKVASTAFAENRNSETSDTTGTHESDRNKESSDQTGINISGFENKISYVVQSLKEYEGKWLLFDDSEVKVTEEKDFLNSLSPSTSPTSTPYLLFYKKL
Chain of Estrogen receptor (Homo sapiens) (P03372 whole entry, looked up): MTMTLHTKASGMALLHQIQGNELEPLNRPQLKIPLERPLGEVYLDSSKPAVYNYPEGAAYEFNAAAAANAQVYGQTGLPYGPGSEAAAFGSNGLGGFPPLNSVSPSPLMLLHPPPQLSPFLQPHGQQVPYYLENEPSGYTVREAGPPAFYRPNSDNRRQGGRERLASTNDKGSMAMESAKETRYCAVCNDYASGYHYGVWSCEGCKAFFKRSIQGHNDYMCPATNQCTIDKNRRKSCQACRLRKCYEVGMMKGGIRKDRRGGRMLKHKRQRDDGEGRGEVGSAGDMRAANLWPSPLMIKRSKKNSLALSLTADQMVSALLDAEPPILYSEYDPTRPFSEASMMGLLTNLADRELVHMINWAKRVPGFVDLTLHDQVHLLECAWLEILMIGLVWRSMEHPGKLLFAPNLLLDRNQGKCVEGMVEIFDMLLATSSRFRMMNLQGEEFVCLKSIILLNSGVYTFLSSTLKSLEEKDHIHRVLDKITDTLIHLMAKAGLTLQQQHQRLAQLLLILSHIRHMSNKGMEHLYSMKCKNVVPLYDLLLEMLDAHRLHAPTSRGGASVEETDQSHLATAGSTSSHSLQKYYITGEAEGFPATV
Chain of Glucocorticoid receptor (Homo sapiens) (P04150 whole entry, looked up): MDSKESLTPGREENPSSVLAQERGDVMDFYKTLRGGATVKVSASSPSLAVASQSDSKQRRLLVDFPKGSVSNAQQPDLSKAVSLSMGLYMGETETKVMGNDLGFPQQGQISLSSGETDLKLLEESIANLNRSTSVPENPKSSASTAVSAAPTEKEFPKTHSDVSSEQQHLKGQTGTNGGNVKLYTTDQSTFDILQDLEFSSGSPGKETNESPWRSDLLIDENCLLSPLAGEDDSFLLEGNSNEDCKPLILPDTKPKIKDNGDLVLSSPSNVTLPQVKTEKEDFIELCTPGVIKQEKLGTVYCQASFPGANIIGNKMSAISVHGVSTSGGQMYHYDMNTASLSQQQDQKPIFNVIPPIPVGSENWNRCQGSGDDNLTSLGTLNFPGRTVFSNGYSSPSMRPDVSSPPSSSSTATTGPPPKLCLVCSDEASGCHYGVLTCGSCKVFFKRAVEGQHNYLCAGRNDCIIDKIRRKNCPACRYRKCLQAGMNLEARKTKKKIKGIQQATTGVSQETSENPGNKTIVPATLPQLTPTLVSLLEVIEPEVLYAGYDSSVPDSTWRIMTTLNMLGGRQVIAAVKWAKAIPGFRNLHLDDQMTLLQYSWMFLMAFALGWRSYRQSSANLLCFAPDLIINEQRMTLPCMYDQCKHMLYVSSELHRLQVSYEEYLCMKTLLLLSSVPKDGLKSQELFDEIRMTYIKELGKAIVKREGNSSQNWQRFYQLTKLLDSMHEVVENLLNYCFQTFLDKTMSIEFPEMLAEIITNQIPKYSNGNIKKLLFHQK
Chain of DNA dC->dU-editing enzyme APOBEC-3G (Homo sapiens) (Q9HC16 whole entry, looked up): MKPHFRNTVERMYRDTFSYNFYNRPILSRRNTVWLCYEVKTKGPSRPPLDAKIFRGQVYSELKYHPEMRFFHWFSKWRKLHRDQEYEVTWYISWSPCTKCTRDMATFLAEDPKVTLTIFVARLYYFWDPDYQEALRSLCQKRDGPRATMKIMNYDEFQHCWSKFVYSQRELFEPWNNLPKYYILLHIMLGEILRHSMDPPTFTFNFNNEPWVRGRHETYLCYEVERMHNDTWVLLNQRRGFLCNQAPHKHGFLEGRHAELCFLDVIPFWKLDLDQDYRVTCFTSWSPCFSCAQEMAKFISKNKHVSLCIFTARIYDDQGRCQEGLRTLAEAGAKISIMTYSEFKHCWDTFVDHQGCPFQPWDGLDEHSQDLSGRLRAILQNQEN
Chain of Androgen receptor (Homo sapiens) (P10275 whole entry, looked up): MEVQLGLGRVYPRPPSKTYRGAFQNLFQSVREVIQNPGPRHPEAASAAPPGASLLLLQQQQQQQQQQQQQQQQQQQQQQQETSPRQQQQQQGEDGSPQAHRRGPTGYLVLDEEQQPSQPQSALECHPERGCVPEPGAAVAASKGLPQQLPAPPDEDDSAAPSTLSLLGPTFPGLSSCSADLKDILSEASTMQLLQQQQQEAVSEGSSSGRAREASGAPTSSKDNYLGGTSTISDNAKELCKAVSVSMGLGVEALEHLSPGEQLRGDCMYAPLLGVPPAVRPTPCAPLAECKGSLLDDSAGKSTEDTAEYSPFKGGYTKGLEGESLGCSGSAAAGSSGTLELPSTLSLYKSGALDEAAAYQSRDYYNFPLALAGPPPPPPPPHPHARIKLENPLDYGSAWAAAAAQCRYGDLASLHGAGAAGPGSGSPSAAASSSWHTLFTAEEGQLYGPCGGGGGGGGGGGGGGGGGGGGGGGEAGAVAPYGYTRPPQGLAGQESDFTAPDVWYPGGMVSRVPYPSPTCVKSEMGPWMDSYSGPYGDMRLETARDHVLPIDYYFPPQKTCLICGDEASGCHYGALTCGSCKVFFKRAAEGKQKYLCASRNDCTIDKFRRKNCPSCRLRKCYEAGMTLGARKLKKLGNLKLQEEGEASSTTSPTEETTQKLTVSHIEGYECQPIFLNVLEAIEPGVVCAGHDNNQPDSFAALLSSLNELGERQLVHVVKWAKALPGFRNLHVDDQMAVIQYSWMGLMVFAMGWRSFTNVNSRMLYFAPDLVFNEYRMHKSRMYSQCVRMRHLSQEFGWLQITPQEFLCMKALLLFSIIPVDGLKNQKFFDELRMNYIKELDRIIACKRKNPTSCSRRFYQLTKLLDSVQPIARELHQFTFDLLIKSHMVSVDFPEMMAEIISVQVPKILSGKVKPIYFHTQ
Chain of Vitamin D3 receptor (Homo sapiens) (P11473 whole entry, looked up): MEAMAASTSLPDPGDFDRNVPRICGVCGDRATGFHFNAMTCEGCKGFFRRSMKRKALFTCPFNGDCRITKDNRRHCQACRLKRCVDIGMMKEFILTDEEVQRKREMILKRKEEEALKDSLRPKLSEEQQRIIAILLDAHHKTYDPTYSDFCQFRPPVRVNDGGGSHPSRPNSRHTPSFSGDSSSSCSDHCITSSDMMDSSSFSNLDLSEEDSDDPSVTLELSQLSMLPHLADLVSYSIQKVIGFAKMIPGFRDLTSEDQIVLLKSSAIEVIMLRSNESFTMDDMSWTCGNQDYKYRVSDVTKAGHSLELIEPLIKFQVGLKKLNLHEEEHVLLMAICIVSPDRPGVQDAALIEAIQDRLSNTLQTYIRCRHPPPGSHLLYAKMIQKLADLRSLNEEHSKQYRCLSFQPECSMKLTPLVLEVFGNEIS
Chain of Peroxisome proliferator-activated receptor gamma (Homo sapiens) (P37231 whole entry, looked up): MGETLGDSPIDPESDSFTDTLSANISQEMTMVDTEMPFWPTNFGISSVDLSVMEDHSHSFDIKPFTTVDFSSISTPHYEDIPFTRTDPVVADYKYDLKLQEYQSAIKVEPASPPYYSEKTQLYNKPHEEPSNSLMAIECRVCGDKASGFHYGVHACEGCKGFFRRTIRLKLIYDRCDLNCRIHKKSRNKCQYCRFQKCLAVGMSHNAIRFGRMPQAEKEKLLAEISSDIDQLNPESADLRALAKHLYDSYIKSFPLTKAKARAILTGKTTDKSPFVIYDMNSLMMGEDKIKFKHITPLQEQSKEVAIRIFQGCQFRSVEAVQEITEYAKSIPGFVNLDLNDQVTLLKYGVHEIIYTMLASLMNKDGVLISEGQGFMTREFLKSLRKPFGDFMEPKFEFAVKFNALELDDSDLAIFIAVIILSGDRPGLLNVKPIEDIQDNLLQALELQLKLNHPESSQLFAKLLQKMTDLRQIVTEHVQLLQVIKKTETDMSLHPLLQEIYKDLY
Chain of Peroxisome proliferator-activated receptor delta (Homo sapiens) (Q03181 whole entry, looked up): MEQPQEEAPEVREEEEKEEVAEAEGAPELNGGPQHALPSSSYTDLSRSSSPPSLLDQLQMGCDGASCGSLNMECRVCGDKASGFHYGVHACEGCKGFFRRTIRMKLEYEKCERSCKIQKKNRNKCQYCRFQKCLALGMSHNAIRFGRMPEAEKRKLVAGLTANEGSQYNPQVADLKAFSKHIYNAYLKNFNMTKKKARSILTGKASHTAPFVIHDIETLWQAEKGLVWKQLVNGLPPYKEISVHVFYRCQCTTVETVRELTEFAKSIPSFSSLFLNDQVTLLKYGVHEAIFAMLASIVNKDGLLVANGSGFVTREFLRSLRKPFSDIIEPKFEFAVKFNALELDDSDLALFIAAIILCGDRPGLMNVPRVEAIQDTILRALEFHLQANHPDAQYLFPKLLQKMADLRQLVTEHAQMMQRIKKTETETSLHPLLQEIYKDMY

## CCNC(C)Cc1cccc(C(F)(F)F)c1 (stereo unspecified)
[1]
  Potency: inactive

## Clc1cc(I)cc(Cl)c1NC1=NCCN1
[1]
  Potency: inactive
[2]
  Potency: inactive

## O=C(NC(=O)c1c(F)cccc1F)Nc1ccc(Cl)c(Oc2ncc(C(F)(F)F)cc2Cl)c1
[1]
  Potency: inactive

## S=C(S)N1CCNCC1
[1]
  Potency: inactive

## O=C1CCO1
[1]
  Potency: inactive
[3]
  Potency: inactive
[4]
  Potency: inactive
[5]
  activation: 25.6% (inactive)
[6]
  outcome: inactive
[7]
  Potency: inactive
[8]
  activation: -0.359% (inactive)
[9]
  Potency: inactive
[10]
  outcome: inactive
[11]
  max response: 13.3%
[12]
  outcome: inactive
[13]
  outcome: inactive
[14]
  Potency: inactive
[15]
  Potency: inactive
[16]
  outcome: inactive

## CCC1(c2ccccc2)C(=O)NC(=O)N(C(=O)c2ccccc2)C1=O (stereo unspecified)
[1]
  Potency: inactive

## CCN(CC)C(=O)/C(Cl)=C(\C)OP(=O)(OC)OC
[1]
  Potency: inactive

## COc1ccc2c(c1)C13CCCCC1C(C2)N(C)CC3 (stereo unspecified)
[1]
  Potency: inactive
[2]
  Potency: inactive

## CNC1(c2ccccc2Cl)CCCCC1=O (stereo unspecified)
[1]
  Potency: inactive

## CN1[C@@H]2CC[C@H]1CC(OC1c3ccccc3CCc3ccccc31)C2 (stereo partly specified)
[1]
  Potency: inactive

## COc1ccc2c3c1O[C@H]1C(=O)CC[C@H]4[C@@H](C2)N(C)CC[C@]314
[1]
  Potency: inactive

## Cn1sc(Cl)cc1=O
[1]
  Potency: inactive

## Cc1cc(C)cc(C(=O)OC2C[C@H]3CC[C@@H](C2)N3C)c1 (stereo partly specified)
[1]
  Potency: inactive
[17]
  outcome: inactive

## O=C1CCCCC1CN1CCCCC1 (stereo unspecified)
[1]
  Potency: inactive

## NC(N)=NOCC[C@H](N)C(=O)O
[1]
  Potency: inactive
[18]
  Potency: inactive
[17]
  outcome: inactive

## OC(c1ccccc1)(c1ccccc1)C1CN2CCC1CC2 (stereo unspecified)
[1]
  Potency: inactive

## C[C@H](Cc1ccc2c(c1)OC(C(=O)O)(C(=O)O)O2)NC[C@H](O)c1cccc(Cl)c1
[1]
  Potency: inactive
[2]
  Potency: inactive
[18]
  Potency: inactive

## F/C(COc1ccc2c(c1)[nH]c1ccccc12)=C1/CN2CCC1CC2
[1]
  Potency: inactive

## COc1ccc(CNC(=O)/C=C/c2ccc3[nH]cc(CCN(C)C)c3c2)cc1
[1]
  Potency: inactive
[2]
  Potency: inactive

## O=C(CS(=O)C(c1ccccc1)c1ccccc1)NO (stereo unspecified)
[1]
  Potency: inactive

## O=S(=O)(O)c1cc(O)ccc1O
[1]
  Potency: inactive

## CC[N+](C)(CC)CCOC(=O)C(O)(c1ccccc1)c1ccccc1
[1]
  Potency: inactive

## O=C(OCCN1CCCCC1)C(O)(c1ccccc1)c1ccccc1
[1]
  Potency: inactive

## [N-]=[N+]=CC(=O)OCC(N)C(=O)O (stereo unspecified)
[1]
  Potency: inactive

## CCCN(CCC)C1CCc2cccc(O)c2C1 (stereo unspecified)
[1]
  Potency: inactive
[2]
  Potency: inactive
[18]
  Potency: inactive

## [Cl-].[Cl-].[Hg+2]
[1]
  Potency: 3.98 µM (active)
[3]
  Potency: 2.51 µM [inconclusive] (active)
[4]
  Potency: inactive

## C/C(=C\c1csc(C)n1)[C@@H]1C[C@@H]2O[C@]2(C)CCC[C@H](C)[C@H](O)[C@@H](C)C(=O)C(C)(C)[C@@H](O)CC(=O)O1
[1]
  Potency: inactive

## NNC(=O)c1ccc(O)cc1
[1]
  Potency: inactive
[2]
  Potency: inactive
[18]
  Potency: inactive

## Clc1ccc(C2(Cn3cncn3)OCCO2)c(Cl)c1
[1]
  Potency: inactive

## CCC1(c2ccccc2)C(=O)NC(=O)N(C)C1=O (stereo unspecified)
[1]
  Potency: inactive

## CC(N)Cc1ccc(O)cc1 (stereo unspecified)
[1]
  Potency: inactive

## CCC1(C)CC(=O)NC(=O)C1
[1]
  Potency: inactive

## COc1ccc2[nH]c3c(c2c1)CCNC3
[1]
  Potency: inactive
[2]
  Potency: inactive

## NCC(O)c1cc(O)c(O)cc1F (stereo unspecified)
[1]
  Potency: inactive
[2]
  Potency: inactive

## CC(Cc1ccccc1)NC=O (stereo unspecified)
[1]
  Potency: inactive

## C=CCN1CC[C@]23c4c5ccc(O)c4O[C@H]2[C@@H](O)C=C[C@H]3[C@H]1C5
[1]
  Potency: inactive
